Each structure is given as a SMILES string. “And” between values parts separate entries of the source, which are not always exact repeats. Equal entries are not always repeated. Where a structure was tested more than once in an assay, its records may differ in their call. The source made the active and inactive calls. The calls were made as follows: active = hit-call score of the fitted dose curve at least 0.9, where 1 is the maximum; inactive = score below 0.9.

Read-out in this assay: urokinase Plasminogen Activator (uPA), PLAU (gene 5328)
Kind of assay: BSK_BF4T_uPA: BioMAP Diversity Plus: BF4T Assay for urokinase Plasminogen Activator (uPA) Biomarker Activity (AID 2284275). The note with it: primary human bronchial epithelial cells with fibroblasts. On the procedure: BSK_BF4T is a cell-based, multiplexed-readout assay that uses bronchial epithelial cells and dermal fibroblasts, a human vascular primary cell, with measurements taken at 24 hours after chemical dosing in a microplate: 96-well plate.BSK_BF4TA is an assay component measured in the BSK_BF4T assay. It measures uPA antibody related to regulation of gene expression using ELISA technology.Data from the assay component BSK_BF4TA was analyzed at the endpoint, BSK_BF4TA, in the positive analysis fitting direction relative to DMSO as the negative control and baseline of activity. Using a type of binding reporter, gain or loss-of-signal activity can be used to understand protein changes. To generalize the intended target to other relatable targets, this assay endpoint is annotated to the 'protease' intended target family, where the subfamily is 'serine protease'.
The levels of cell surface (or secreted, indicated by the prefix "s") biomarker endpoints were measured by ELISA. Overt cytotoxicity to cells in confluent adherent cultures (all systems other than the BT system) was assessed by measuring total protein levels using sulforhodamine B (SRB) staining in parallel cultures at the time of biomarker measurements, indicated as SRB endpoints. For proliferation assays for adherent cell types, individual cell types are cultured at sub-confluence and relative cell numbers quantified by SRB staining at time points optimized for each system (48 h: 3C and CASM3C systems; 72 h: BT and HDF3CGF systems; 96 h: SAg system). SRB was performed by staining cells with 0.1% SRB after fixation with 10% TCA and reading wells at 560 nm.Viability and proliferation of PBMC (T cells) was quantified by Alamar Blue reduction for the SAg and BT systems. For PBMC viability (referred to as PBMC Cytotoxicity within the assay endpoint names), cells were plated (75,000/well in a 96-well plate) and then chemical samples added for 1 h before addition of activators, SEB and TSST-1 (20 ng/mL final concentration each). Cells were incubated for 90 h. Then, Alamar Blue (20 uL/well) (Invitrogen, Cat DAL1100) was added for 6 h, and the plates were read with a fluorescence microplate reader at 546/580 nm (excitation/emission). For PBMC proliferation, cells were plated and activated as above but incubated for only 16 h prior to addition of Alamar Blue. Plates were read after 6 h.
For `FC(F)(F)C(F)(F)C(F)(F)C(F)(F)C(F)(F)C(F)(F)C(F)(F)C(F)(F)F`, the outcome was inactive. Same read-out and setting: next, `O=C(O)C(F)(F)C(F)(F)OC(F)(F)F`: “inactive”; `O=S(=O)(OCCOC(F)(F)F)C(F)(F)F`: “inactive”. As usually defined, the AC50 is the midpoint of the concentration-response curve, whichever way the signal moves. `O=C(Cl)C(F)(F)C(F)(F)C(F)(F)C(F)(F)C(F)(F)C(F)(F)C(F)(F)C(F)(F)F`: the AC50 was 46 µM (active) and 48 µM (active) and 44.8 µM (active). In the case of `OCC(F)(F)C(F)(F)C(F)(F)F`, the outcome was inactive. Still for that read-out and setting: to `COC(=O)CCC(F)(F)C(F)(F)C(F)(F)C(F)(F)F` belongs “inactive”; to `Cc1ccc(S(=O)(=O)OCC(F)(F)C(F)(F)C(F)(F)C(F)(F)C(F)(F)C(F)F)cc1`, “inactive”. With `O=S(=O)(O)C(F)(F)C(F)(F)C(F)(F)C(F)(F)C(F)(F)C(F)(F)C(F)(F)F`, the outcome was inactive. Still for that read-out and setting: next, `FC(F)(F)C(F)(F)C(F)(F)C(F)(F)C(F)(F)C(F)(F)C(F)(F)I`: “inactive”; `O=C(O)C(F)(OC(F)(F)C(F)(OC(F)(F)C(F)(F)C(F)(F)F)C(F)(F)F)C(F)(F)F` (stereo not given): “inactive”. For `CCCCCCCCC(F)(F)C(F)(F)C(F)(F)C(F)(F)C(F)(F)C(F)(F)F`, the result was inactive. For `C=CC(=O)OCC(F)(F)C(F)(F)C(F)(F)C(F)(F)C(F)(F)C(F)(F)C(F)(F)F`, the result was inactive. On to `C=CC(=O)OCC(F)(F)C(F)(F)C(F)(F)C(F)(F)COC(=O)C=C`, for which the AC50 is 30 µM (active) and the result was inactive. Regarding `O=C(O)C(F)(F)C(F)(F)C(F)F`, the result was inactive. On the same count and under the same terms, next, `O=C(O)C=C(C(F)(F)F)C(F)(F)F`: “inactive”; `O=C(O)C(F)(F)C(F)(F)C(F)(F)C(F)(F)C(F)(F)C(F)(F)C(F)(F)C(F)(F)C(F)(F)C(F)(F)C(F)(F)C(F)(F)F`: “inactive”. Still for that read-out and setting: next, `O=C(O)C(F)(F)C(F)(F)C(F)(F)F`: “inactive”.

On to `CC(C)(C)C(=O)CC(=O)C(F)(F)C(F)(F)C(F)(F)F`, for which the outcome was inactive. The same measure, in the same setting: next, `OCC(F)(F)C(F)(F)C(F)(F)C(F)(F)C(F)(F)C(F)F`: “inactive”; `O=C(O)C(F)(OC(F)(F)C(F)(OC(F)(F)C(F)(OC(F)(F)C(F)(F)C(F)(F)F)C(F)(F)F)C(F)(F)F)C(F)(F)F` (stereo not given): “inactive”; `O=P(O)(O)OCCC(F)(F)C(F)(F)C(F)(F)C(F)(F)C(F)(F)C(F)(F)F`: “inactive”. Same read-out and setting: next, `FC(F)(F)C(F)(F)C(F)(F)N(C(F)(F)C(F)(F)C(F)(F)F)C(F)(F)C(F)(F)C(F)(F)F`: “inactive”. Turning to `FC(F)(I)C(F)(F)C(F)(F)C(F)(F)I`, the AC50 is 49.9 µM (active) and 53.8 µM (active) and 46.2 µM (active). For `C=CC(F)(F)C(F)(F)C(F)(F)C(F)(F)C(F)(F)C(F)(F)C(F)(F)C(F)(F)F`, the outcome was inactive. In the case of `CCO[Si](CCC(F)(F)C(F)(F)C(F)(F)C(F)(F)C(F)(F)C(F)(F)F)(OCC)OCC`, the outcome was inactive. In the case of `O=C(O)C(F)(F)C(F)(F)C(F)(F)C(F)(F)C(F)(F)C(F)(F)C(F)(F)C(F)(F)C(F)(F)C(F)F`, the AC50 was 41.3 µM (active) and 17.5 µM (active). As for `O=C(CC(=O)C(F)(F)C(F)(F)F)C(F)(F)F`, the outcome was inactive. With `FC(F)(F)C(F)(F)C(F)(F)C(F)(F)C(F)(F)C(F)(F)C(F)(F)C(F)(F)CCS`, the result was inactive. The same measure, in the same setting: next, `C=C(C)C(=O)OCC(F)(F)C(F)(F)C(F)(F)F`: “inactive”; `FC1CC(F)(F)C(F)(F)C1(F)F` (stereo not given): “inactive”; `O=C(O)C(F)(F)C(F)(F)F`: “inactive”. With `N=C(N)C(F)(F)C(F)(F)C(F)(F)C(F)(F)C(F)(F)C(F)(F)C(F)(F)F`, the outcome was inactive. On the same count and under the same terms, to `OCCCC(F)(F)C(F)(F)C(F)(F)F` belongs “inactive”; to `O=C(O)C(F)(F)C(F)(F)C(F)(F)C(F)(F)F`, “inactive”. On the same count and under the same terms, to `O=C(O)C(F)(F)C(F)(F)C(F)(F)C(F)(F)C(F)(F)C(F)(F)C(F)(F)C(F)(F)C(F)(F)C(F)(F)C(F)(F)C(F)(F)C(F)(F)F` belongs “inactive”. As to `O=S(=O)(OCC(F)F)C(F)(F)F`, the result was inactive.

With `FC(F)(F)C(F)(F)C(F)(F)CI`, the result was inactive. On to `C=C(C)C(=O)OCCC(F)(F)C(F)(F)C(F)(F)C(F)(F)C(F)(C(F)(F)F)C(F)(F)F`, for which the result was inactive. For `FC(F)(F)C(F)(F)C(F)(F)C(F)(F)C(F)(F)C(F)(F)C(F)(F)Br`, the outcome was inactive.

The values are drawn from PubChem BioAssay (EPA / NIEHS).
